The source of these data is PubChem BioAssay (NCI).

Compounds without any hit were thinned out: in the full panel of roughly 79,000, 15% have a hit. Values without a mark were called inactive. Calls of active or inactive are those of the source. Cut-off read from the data, not from the text of the source: active = growth inhibition above about 70%; inactive = the rest.

Test [1] can be described thus: NCI Yeast Anticancer Drug Screen. Data for the rad50 strain (AID 155).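 Note: 0% = growth of vehicle-only cultures of the same strain.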 To be noted: S. cerevisiae rad50 strain growth inhibition; at 50.0 µM; stronger effect = higher value. An outline of the steps: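 Relative growth inhibition (compound vs vehicle) was measured in yeast with a defined repair-gene alteration.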
The nature of test [2]: NCI Yeast Anticancer Drug Screen. Data for the mec2-1 strain (AID 157). The note with it: S. cerevisiae mec2-1 strain, at 50.0 µM, stronger effect = higher value. An outline of the steps:
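Readout is yeast growth inhibition, normalised to vehicle-treated controls, in the mec2-1 strain exposed to compound.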

Test [3] is described as follows: NCI Yeast Anticancer Drug Screen. Data for the sgs1 mgt1 strain (AID 161).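 Note: 0% = growth of cultures given vehicle only.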 The note with it: S. cerevisiae sgs1 mgt1 strain, at 50.0 µM, stronger effect = higher value. The gist of the method: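 Compounds are added to genetically altered yeast, and growth is compared with cultures given vehicle alone to give percent inhibition.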
Test [4] can be described thus: NCI Yeast Anticancer Drug Screen. Data for the cln2 rad14 strain (AID 165).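 Note: 0% = growth equal to vehicle treated cultures.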 To be noted: S. cerevisiae cln2 rad14 strain, at 50.0 µM, stronger effect = higher value. An outline of the steps:
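Relative to vehicle controls, growth inhibition of compound-treated cln2 rad14 yeast was recorded.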

A short description of test [5]: NCI Yeast Anticancer Drug Screen. Data for the bub3 strain (AID 167). To be noted: S. cerevisiae bub3 mutant strain, at 50.0 µM, stronger effect = higher value. The gist of the method: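 Screening used yeast with an engineered genetic alteration affecting cell cycle control. Compound-exposed cultures were compared with vehicle cultures, and reduced growth was taken as inhibition.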

A short description of test [6]: NCI Yeast Anticancer Drug Screen. Data for the mlh1 rad18 strain (AID 175). To be noted: S. cerevisiae mlh1 rad18 strain growth inhibition; at 50.0 µM; stronger effect = higher value. The gist of the method: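 Test agents were incubated with a yeast strain of defined genotype (DNA damage repair defect). Inhibition of growth was derived by comparison with vehicle-exposed cultures.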

Regarding `CN(C)/N=C(\N)c1nnn(C)n1`, the growth inhibition in test [1] was -4.45%; in test [2], -14.2%; in test [3], -15.2%; in test [4], -32.8%; in test [5], -11.2%; in test [6] it was -0.3%.

Consider `COc1ccc(C(C#N)C(C)=O)cc1` (stereo unspecified), for which the growth inhibition was 6.75% in test [1]; 4.85% in test [2]; 12.4% in test [3]; 4.45% in test [4]; -3.9% in test [5]; -12.4% in test [6].

For the compound `CCC1(CCOc2ccccc2)C(=O)NC(=O)NC1=O`, the growth inhibition in test [1] was -10.9%; in test [2], -1.45%; in test [3], 1.3%; in test [4] it was -6.55%; in test [5] it was 1.6%; in test [6] it was -1.85%.

For the compound `Cc1ccc(SCC(CSCCO)OCn2cnc3c2NC(N)=NC32OCCO2)cc1` (stereo unspecified), the growth inhibition in test [1] was 6.15%; in test [2] it was 2.3%; in test [3] it was -37.2%; in test [4], -7.4%; in test [5], -12.3%; in test [6] it was -56.9%.

Consider `CCOC(=O)C(C#N)c1ccccc1` (stereo unspecified), for which the growth inhibition is 22.3% in test [1]; 19.1% in test [2]; 18% in test [3]; 14.1% in test [4]; -9.55% in test [5]; 43.4% in test [6].

Regarding `C=C(C)CNC1=C(C)C(=O)C2=C(C1=O)[C@H](COC(N)=O)[C@]1(OC)[C@@H]3N[C@@H]3CN21`, the growth inhibition in test [1] was 5.15%; in test [2], -9.35%; in test [3], 13.3%; in test [4] it was 23.9%; in test [5], 19.4%; in test [6] it was 74.7% (active).

For the compound `O=C(NCCN1CCOCC1)c1cc(N(CCCl)CCCl)c([N+](=O)[O-])cc1[N+](=O)[O-]`, the growth inhibition was 15.8% in test [1]; 7.45% in test [2]; 16.6% in test [3]; 23.6% in test [4]; 33.1% in test [5]; 27.9% in test [6].

Regarding `O=C(O)C(Cl)C(=O)O`, the growth inhibition in test [1] was -4.4%; in test [2], -7.8%; in test [3] it was 9%; in test [4], -26.4%; in test [5], -0.35%; in test [6], -13.9%.

Take `COc1ccc(/C=C(/C)[N+](=O)[O-])cc1OC`: the growth inhibition in test [1] was 99.3% (active); in test [2], 99.7% (active); in test [3], 99.3% (active); in test [4], 97.2% (active); in test [5] it was 99.7% (active); in test [6], 99.5% (active).

In the case of `CC(=O)[CH-]C(C)=O.CC(=O)[CH-]C(C)=O.CC(=O)[CH-]C(C)=O.CCC(=O)O.[Zn+2].[Zn]`, the growth inhibition in test [1] is -20.9%; in test [2], -9.35%; in test [3], -18.4%; in test [4], -38%; in test [5], -0.15%; in test [6], -26.3%.

Consider `CC1CS1` (stereo unspecified), for which the growth inhibition in test [1] was -5.7%; in test [2] it was 4.8%; in test [3] it was -10.1%; in test [4] it was 2.9%; in test [5], 12.2%; in test [6], -11.1%.

Consider `Cc1cc(N)ccc1N`, for which the growth inhibition is 7.15% in test [1]; 11.2% in test [2]; 14.2% in test [3]; 4.25% in test [4]; -6% in test [5]; -2.9% in test [6].

Turning to `[Cl][Hg][c]1cccs1`, the growth inhibition in test [1] was 99.6% (active); in test [2] it was 99.8% (active); in test [3], 99.5% (active); in test [4] it was 99.5% (active); in test [5], 99.7% (active); in test [6], 99.6% (active).

As to `O=C1C(Br)=C(N2CC2)C(=O)C(Br)=C1N1CC1`, the growth inhibition is 96% (active) in test [1]; 88% (active) in test [2]; 90.5% (active) in test [3]; 79.2% (active) in test [4]; 39% in test [5]; 97% (active) in test [6].

For the compound `FC(F)(F)C(OP(OC(C(F)(F)F)C(F)(F)F)OC(C(F)(F)F)C(F)(F)F)C(F)(F)F`, the growth inhibition was 27.4% in test [1]; 8.95% in test [2]; 2.6% in test [3]; 1.55% in test [4]; -4.9% in test [5]; 28.1% in test [6].

Turning to `[CH3][Sb]1([Cl])[CH2]CCC[CH2]1`, the growth inhibition was 0.5% in test [1]; 32.9% in test [2]; 11.1% in test [3]; -6.1% in test [4]; 32% in test [5]; 36.2% in test [6].

In the case of `CC(=O)c1c(O)c(C)c(O)c(Cc2c(O)c3c(c(C(=O)/C=C/c4ccccc4)c2O)OC(C)(C)C=C3)c1O`, the growth inhibition is 23.9% in test [1]; 29.8% in test [2]; 49.1% in test [3]; 17.7% in test [4]; 39.8% in test [5]; 14.5% in test [6].

In the case of `CC(=O)N(C)C(=O)Oc1cccc2ccccc12`, the growth inhibition is -8.35% in test [1]; 17.4% in test [2]; -10.8% in test [3]; -34.2% in test [4]; -27.1% in test [5]; -0.55% in test [6].

Consider `O=c1[nH]c(=O)[nH]c(=O)[nH]1`, for which the growth inhibition in test [1] is 25.6%; in test [2], -16.1%; in test [3] it was -12.9%; in test [4], -42.8%; in test [5], 1.1%; in test [6], 27.6%.

Consider `Cc1cccc(C)c1NC(N)=S`, for which the growth inhibition is 3.85% in test [1]; 6.15% in test [2]; -10.6% in test [3]; -86.7% in test [4]; 6% in test [5]; 3.25% in test [6].

In the case of `Cc1ncc([N+](=O)[O-])n1C(C)C(=O)Nc1ccc(N(CCCl)CCCl)cc1` (stereo unspecified), the growth inhibition in test [1] was -6.2%; in test [2], 10.3%; in test [3] it was 3.5%; in test [4], -2.3%; in test [5], -4.65%; in test [6], 13.2%.
